# This is a sample that favours compounds with a hit; in the whole collection about 4.8% have one here.
# DAX1 inh-1 – blocks DAX1 repression of SF-1 activated StAR promoter | AID 652010 | HEK293T StAR-luciferase reporter, SF-1/DAX-1 repression relief | 1.1% of 370,000 active | inhibition, % at 6.8 µM;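 active = inhibition above the mean over all tested compounds plus 3 SD, cut at about 3.6% in these data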;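 note: 0% = DAX-1 cells with DMSO and 100% = cells lacking DAX-1 with DMSO; higher inhibition means more luminescence from relief of DAX-1 repression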
# hgDAF-12 ag – hgDAF-12 agonism, primary luciferase screen; HEK293 GAL4-hgDAF12 UAS-luciferase reporter, agonist luminescence; normalized to butyrate control; activation, % at 6.8 µM; 1.8% of 370,000 active;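 active = activation above a cutoff set at the mean of all screened compounds plus 3 SD, cut at about 10% in these data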;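 note: 0% = DMSO wells and 100% = sodium butyrate wells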
# ssDAF-12 act – activates DAF-12 receptor from parasite S. stercoralis; HEK293 ssDAF-12/GRIP1 lit1-tk-luc reporter, luminescence; % of 3 µM dafachronic acid response; activation, % at 6.8 µM; 1% of 370,000 active; AID 652126;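 active = activation above the mean over all tested compounds plus 3 SD, cut at about 0.9% in these data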;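 note: 0% = DMSO-only wells and 100% = 3 µM delta7-dafachronic acid wells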
# DAX1 inh-2 – inhibitors of human orphan nuclear receptor DAX1 (NR0B1); 0.99% of 340,000 active; inhibition, % at 6.75 µM; P51843; HEK293 Gal4-DAX1 luciferase reporter, luminescence; AID 504766;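 active = inhibition above the mean over all tested compounds plus 3 SD, cut at about 4.2% in these data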;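 note: 0% = DAX1-transfected cells with DMSO and 100% = empty-vector control cells with DMSO; inhibition shows as a rise in luminescence from relieved DAX1 repression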
# Target sequence (P51843 207-470 limits assumed): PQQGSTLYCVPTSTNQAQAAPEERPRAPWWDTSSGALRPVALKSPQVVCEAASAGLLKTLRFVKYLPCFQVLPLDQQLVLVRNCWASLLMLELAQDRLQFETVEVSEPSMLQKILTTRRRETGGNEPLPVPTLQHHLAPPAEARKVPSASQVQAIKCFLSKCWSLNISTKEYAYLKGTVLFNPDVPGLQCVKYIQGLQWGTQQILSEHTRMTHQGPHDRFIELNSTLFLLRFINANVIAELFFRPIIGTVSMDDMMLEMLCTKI
# hcDAF12 agonist – activates DAF-12 receptor from parasite H. contortus. 1.4% of 370,000 active. AID 652067. HEK293 hcDAF-12 lit1-tk-luc reporter, luminescence; 0% DMSO, 100% Δ7-dafachronic acid. activation, % at 6.8 µM;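 active = activation above the mean of all tested compounds plus 3 SD, cut at about 5.5% in these data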;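 note: 100% = response to 3 µM Δ7-dafachronic acid high control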
# SMARCA2 act – increases SMARCA2 function in MMTV reporter cells; MG213 cells, MMTV-luciferase reporter, dexamethasone, overnight; activation, % at 9.1 µM; 1% of 370,000 active; AID 652017; in the data active = activation above about 7.8%;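 note: 0% = vehicle wells and 100% = reference activator wells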
# An asterisk follows results filed as active; . = no result shown.
SMILES,DAX1 inh-1,hgDAF-12 ag,ssDAF-12 act,DAX1 inh-2,hcDAF12 agonist,SMARCA2 act
CC(=O)c1ccc(C(=O)N2CCc3c([nH]c4ccccc34)C2c2cccc(C)n2)s1 (stereo unspecified),0,-3,0,1,3,-1
COC(=O)[C@]12C[C@H](CC(=O)NCc3cccs3)C(=O)N(Cc3ccc4c(c3)OCO4)C1=C[C@H](C(C)(C)C)O[C@@H]2C,-1,-2,0,.,-1,-8
Cc1cc(C)c(S(=O)(=O)Nc2nnc(CC(C)C)s2)c(C)c1,0,1,-1,4.4*,-2,0
S=C(c1ccc(-c2ccccc2Cl)o1)N1CCCCC1,3,12*,1,1,3,-1
Fc1cccc(CNC(=S)OC2CCC23CCC(c2ccccc2)CC3)c1 (stereo unspecified),0,2,-1,.,-1,-2
COc1cc(OC)cc(-c2nc3ccccc3c(=O)n2OC(=O)c2ccccc2C)c1,0,12*,-1,-1,-1,-3
Cn1c(NC(=O)c2ccco2)c(-c2ccccc2)c(=O)c2ccccc21,0,0,0,4.2*,1,-2
CCN(CC)c1ccc(/C=N/NC(=O)OC(C)(C)C)cc1,2,5,1,4.9*,3,4
CC(C)NC(=S)Nc1ccc2[nH]c(=O)[nH]c2c1,0,3,-1,4.5*,-2,2
CC1=C2NC(N)=[N+](Cc3ccc4c(c3)OCO4)CC2NOC1 (stereo unspecified),.,-1,-1,.,-2,.
Nc1ccc(-c2nc3cc(N)ccc3o2)cc1,2,11*,-1,1,4,5
CCCOc1ccc2c3c(c(=O)oc2c1)CCCC3,-1,1,-1,0,0,0
CC(C)(C)c1ccc(C(=O)NCCOc2ccccc2)cc1,1,2,-1,-5,-1,-1
O=C(Nc1ccc(Oc2ccccc2)cc1)C1CCCN1S(=O)(=O)c1cccc2cccnc12 (stereo unspecified),-3,-1,-2,.,-6,-6
CCn1c(C(=O)NC2CCC(C)CC2)cc2sccc21 (stereo unspecified),1,7,-1,1,-1,-2
CCC1CCCCN1CC(=O)c1c(C)[nH]c2cc(C)ccc12 (stereo unspecified),0,0,-1,4,5.8*,-2
CCCN1CC23C=CC(O2)C(C(=O)O)C3C1=O (stereo unspecified),-1,-1,-1,5.0*,1,-1
O=C(CNC(=O)c1ccc(N2C(=O)c3ccccc3C2=O)cc1)OCC(=O)c1ccc(Cl)cc1,0,-1,1.7*,-1,-1,-3
CN(Cc1cn(C)c2ccccc12)C(=S)Nc1cc(F)cc(F)c1,0,2,1.2*,0,4,-2
Cc1ccc(S(=O)(=O)N(C)c2ccc(C(=O)Nc3ccccn3)cc2)cc1,1,1,-2,-2,1,2
CCCn1c(-c2cccc([N+](=O)[O-])c2)nc2c1c(=O)[nH]c(=O)n2Cc1ccccc1,-1,0,-1,6.4*,0,-2
CCCC(C)NC(=O)COC(=O)c1cccc(NS(C)(=O)=O)c1 (stereo unspecified),0,2,0,4.6*,-1,-2
CCCc1cn(-c2ccc3c(c2)[C@@]2(CC(=O)N(C)C2c2ccccc2)C(=O)N3CC(C)C)nn1 (stereo partly specified),-1,-3,-1,.,-2,-4
COc1ccc(-n2c(SCc3ccc([N+](=O)[O-])cc3)nnc2-c2ccco2)cc1,-1,2,-2,.,-3,-5
CSCCC(NC(N)=O)C(=O)Nc1cccc(C#N)c1 (stereo unspecified),0,4,-2,5.1*,-1,1
SMILES,DAX1 inh-1,hgDAF-12 ag,ssDAF-12 act,DAX1 inh-2,hcDAF12 agonist,SMARCA2 act
COC(=O)[C@]12C[C@H](CC(=O)NCc3cccc4ccccc34)C(=O)N(Cc3ccco3)C1=C[C@H](COCc1ccccc1)O[C@@H]2C,-1,1,0,.,-1,-3
CC(=O)Nc1ccc2nc(-c3ccccn3)[nH]c2c1,2,10,-1,1,2,3
COC(=O)[C@]12C[C@H](CC(=O)NCCc3ccccc3OC)C(=O)N(Cc3cccc4ccccc34)C1=C[C@H](C1CCCC1)O[C@@H]2C,0,2,-1,.,-1,-3
NC(Cc1ccc2nsnc2c1)C(=O)O (stereo unspecified),0,-1,2.9*,2,-1,-2
Cc1coc2c(C)c3oc(=O)c(CCC(=O)N4C[C@H]5C[C@@H](C4)c4cccc(=O)n4C5)c(C)c3cc12,1,-2,-2,1,2,4
O=C1NC(=S)N/C1=C/c1cccnc1,0,12*,-2,3,-2,-2
COc1cc(-c2coc3c(C(=O)Nc4ccc(C(C)C)cc4)cccc23)ccc1O,4.0*,6,0.9*,.,5.6*,1
O=S1(=O)c2ccc(N3CCCC3)cc2Oc2ccccc2CN1Cc1cn(Cc2ccc(C(F)(F)F)cc2)nn1,-1,-3,-1,.,-1,-4
COc1c(Cl)cnn(-c2cccc(C)c2)c1=O,0,0,-1,1,-1,-1
CC(NC(=O)CCN1C(=O)c2ccccc2C1=O)c1ccccc1 (stereo unspecified),0,0,-1,4.5*,2,4
CC(C)CCN1C(=O)COc2ccccc2C1c1nnnn1-c1ccc2c(c1)OCCO2 (stereo unspecified),0,2,-1,.,-2,0
COc1ccc(CNC(=O)O[C@H]2CC[C@@]34CCCN3C(=O)CCC[C@H]4[C@H]2C)cc1OC,.,-1,-2,.,0,.
CCCCNC(=O)NS(=O)(=O)c1ccc(NC(=O)CSc2nnc(-c3ccc(Cl)cc3)n2N)cc1,-1,0,-1,.,4,-2
Nc1nc(CSc2ncccn2)nc(Nc2ccccc2)n1,3,10,0,2,4,2
OCCOCCNc1ncnc2c1cnn2-c1ccccc1,1,8,0,0,0,7.8*
CCOC(=O)CCCNC(=O)O[C@@H]1CC[C@@]23CCCN2C(=O)CCC[C@H]3C1,.,0,0,.,-1,.
CCOC(=O)C(c1ccccc1)C(Nc1ccc(Cl)c(Cl)c1)c1ccccn1 (stereo unspecified),0,0,1.0*,.,1,0
COc1cccc2c1C(=O)c1c(O)c3c(c(O)c1C2=O)C[C@@](O)(C(=O)CO)C[C@@H]3O[C@H]1C[C@H](N)[C@H](O)[C@H](C)O1,-6,-7,2.2*,-3,5,-12

# Compound activity (PubChem BioAssay)
